Shown are actives, neighbours in structure and some others; about 4.5% of the full set was active somewhere.
Caspase-7 inhib = blocks human caspase-7 allosterically or competitively; P55210; recombinant caspase-7, Ac-DEVD-AFC fluorescence rate; Potency, µM (top dose mostly 57.5 µM), usual class: inhibitors; hit rate 0.02% among 75,000; AID 889; active = well fitted inhibition curve with a large enough effect in the main read-out, with a control signal flat, not every such curve was filed as active; inconclusive = small, poorly fitted or top-dose-only effect, or a change in a side signal
Target sequence (P55210 24-198 limits assumed): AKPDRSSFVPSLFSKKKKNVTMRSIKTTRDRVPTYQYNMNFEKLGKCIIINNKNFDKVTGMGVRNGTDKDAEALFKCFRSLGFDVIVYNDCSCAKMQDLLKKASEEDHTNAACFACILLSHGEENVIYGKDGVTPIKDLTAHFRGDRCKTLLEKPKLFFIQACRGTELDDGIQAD
Target sequence (P55210 207-303 limits assumed): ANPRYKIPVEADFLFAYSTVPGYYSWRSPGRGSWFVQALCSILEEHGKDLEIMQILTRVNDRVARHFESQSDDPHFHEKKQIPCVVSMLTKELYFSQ
Casp1 inh = blocks human caspase-1 allosterically or competitively; hit rate 0.03% among 75,000; Caspase-1 enzyme, Ac-WEHD-AFC fluorogenic rate; P29466; Potency, µM (doses to about 57.5 µM), most hits filed as inhibitors
Target sequence (P29466 120-297 limits assumed): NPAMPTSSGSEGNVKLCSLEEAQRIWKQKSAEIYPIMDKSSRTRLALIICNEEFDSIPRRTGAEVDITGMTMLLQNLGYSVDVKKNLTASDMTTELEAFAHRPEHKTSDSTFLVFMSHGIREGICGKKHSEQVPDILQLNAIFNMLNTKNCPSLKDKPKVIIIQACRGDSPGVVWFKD
Target sequence (P29466 317-404 limits assumed): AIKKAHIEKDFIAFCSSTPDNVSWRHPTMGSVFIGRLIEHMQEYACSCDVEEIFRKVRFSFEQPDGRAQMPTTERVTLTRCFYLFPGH
ERK AVP inh = inhibitors of vasopressin-stimulated ERK signaling pathway; HEK293-V1b, vasopressin-stimulated pERK AlphaScreen; Potency, µM (doses to about 57.5 µM), hits mostly inhibitors; hit rate 0.99% among 72,000; note: nearly all actives have a fitted effect of over 55% in size
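HEK293 cells stably expressing V1b receptor, seeded overnight in 1% FBS, were treated with compounds for 30 min at 37C, then stimulated 5 min with 25 nM vasopressin; phospho-ERK read by AlphaScreen SureFire after lysis.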
HEK293 cAMP ctrl = parental HEK293 cAMP activation (counter-screen) | parental HEK293 CNG cAMP sensor, membrane potential fluorescence | hit rate 2.5% among 73,000 | AID 938 | Potency, µM (top dose mostly 57.1 µM), usual class: activators; note: nearly all actives have a fitted effect of over 55% in size
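Counterscreen for endogenous-receptor signalling: CNG-channel HEK 293 cells report cAMP rise by membrane depolarization. After 60 min dye equilibration with 100 uM RO 20-1724, compounds incubated 30 min before bottom-read fluorescence at 590 nm.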
GBA mod = modulators of human glucocerebrosidase; AID 360; hit rate 1.1% among 48,000; purified enzyme, resorufin glucoside fluorescence (screen aimed at inhibitors), 20 min; P04062; Potency, µM; in the data active = potency below about 15 µM; inconclusive = mostly about 16 µM to 33 µM;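 note: the screen sought inhibitors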
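Normal human glucocerebrosidase (0.2 nM final) was assayed with resorufin β-D-glucopyranoside (30 uM final) in 50mM citric acid/KH2PO4, 10mM sodium taurocholate, 0.01% tween-20, pH 5.9. Compounds were titrated; fluorescence (Ex 548, Em 600) read after 20 min at RT.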
TSHR ag = TSH receptor (human) agonism; hit rate 0.48% among 73,000; AID 926; Potency, µM (doses to about 57.1 µM), actives largely listed as activators; P16473; HEK293-CNG-TSHR cells (CNG channel as cAMP sensor), membrane potential dye, cAMP; active = well fitted activation curve with a large enough effect in the main read-out, with a control signal flat, not every such curve was filed as active; inconclusive = small, poorly fitted or top-dose-only effect, or a change in a side signal; inactive = no such curve, though single readings can be large or run the other way; reference of the percent scale not stated here;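 note: the control signal comes from parental cells without the receptor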
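HEK 293 cells stably expressing TSHR and a modified CNG channel, with CNG-only parental cells as counterscreen, were preloaded 60 min at room temperature with membrane potential dye containing 100 uM RO 20-1724. Compound exposure was 30 min, and depolarization was read as fluorescence at 590 nm.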
Large screens that a line does not name were inactive. Unless noted, calls come from the whole dose curve; as a rule, active = well fitted curve in the direction sought with a large enough effect; inconclusive = small, poorly fitted or top-dose-only effect, or another doubt; inactive = no such curve, though single readings can be large; an effect the other way counts as inactive or inconclusive.

COc1ccc(C2CC(C(F)(F)F)n3nc(CO)c(Cl)c3N2)cc1OC (stereo not given)	GBA mod 5.9
O=C(CCc1nc(-c2cccs2)no1)Nc1cnc2ccccc2c1	none
C/C(Cl)=C\Cn1c(N2CCCC2)nc2c1c(=O)[nH]c(=O)n2C	ERK AVP inh 25.1µM
CCN(CC)Cc1ccc(Nc2ccnc3cc(Cl)ccc23)cc1O	none (no result: HEK293 cAMP ctrl, GBA mod, TSHR ag)
O=C(NCc1ccco1)C1CCN(C(=O)c2cc3sccc3n2Cc2ccc(F)cc2)CC1	GBA mod inconclusive, TSHR ag 20µM
COc1cc(Cn2c(-c3nonc3N)nc3ccccc32)ccc1C	HEK293 cAMP ctrl 25µM, TSHR ag inconclusive
CC1CC(=O)c2cnc(NCC3CCCO3)nc2C1 (stereo not given)	none
O=C(CSc1nnc(Cc2ccccc2)n1Cc1ccco1)NC1CCCC1	HEK293 cAMP ctrl inconclusive, TSHR ag inconclusive
c1ccc(COn2nnc3ccccc32)c(COn2nnc3ccccc32)c1	HEK293 cAMP ctrl 25µM, TSHR ag inconclusive
O=C(O)CC[P+](c1ccccc1)(c1ccccc1)c1ccccc1	HEK293 cAMP ctrl 3.2µM, TSHR ag inconclusive (no result: GBA mod)
Cc1ccc(-c2nc3nc4ccccc4nc3n2Cc2ccco2)cc1	HEK293 cAMP ctrl 25µM, TSHR ag inconclusive
COc1ccc(-c2noc(CN(C(=O)c3ccc(OC(C)=O)cc3)C(C)C)n2)cc1OC	ERK AVP inh inconclusive, TSHR ag 25µM
Cc1noc(C)c1S(=O)(=O)Nc1ccc(C(=O)NC2CCCCC2)cc1	GBA mod 4.1
Cn1c(=O)c(-c2cc(F)cc(F)c2)nc2cnc(N3CCOCC3)nc21	none (no result: GBA mod)
Cc1ccc(-c2cc(C(=O)Nc3cc(C)on3)c3ccccc3n2)c(C)c1	HEK293 cAMP ctrl inconclusive, TSHR ag inconclusive (no result: GBA mod)
OC[C@@H]1O[C@@H](n2cnc3c(NCc4ccco4)ncnc32)[C@H](O)[C@H]1O	none (no result: Caspase-7 inhib, Casp1 inh, ERK AVP inh, GBA mod)
Cc1ccc(-n2nc(C)c(C3C(C#N)=C(N)OC4=C3C(=O)CC(C)(C)C4)c2Cl)cc1 (stereo not given)	HEK293 cAMP ctrl 25µM, GBA mod 4.8, TSHR ag inconclusive
C[C@@H]1/C=C\CC(=O)OC[C@H](C)C(=O)N[C@@H](C)C(=O)OC1	none (no result: GBA mod)
Cc1nc(SCC(=O)Nc2ccc3c(c2)OCCO3)c2oc3ccccc3c2n1	ERK AVP inh inconclusive, TSHR ag 4µM
CCOCC(=O)N1CCc2ccccc21	none
COc1ccc(-c2nnc(SCC(=O)N(Cc3ccccc3)C(C)(C)C)o2)cc1OC	HEK293 cAMP ctrl 32µM, TSHR ag inconclusive (no result: GBA mod)
CCn1c(C(=O)N2CCC(C(=O)NCCCSC3CCCCC3)CC2)cc2sccc21	ERK AVP inh inconclusive, HEK293 cAMP ctrl 16µM, TSHR ag inconclusive (no result: GBA mod)
O=C(Cn1c(=O)[nH]n(-c2ccccc2)c1=O)N1CCCc2ccccc21	GBA mod 9
CCCC[C@@H]1C[C@H]1C(NC(=O)c1ccccc1)c1ccccc1C(F)(F)F (stereo not given in full)	HEK293 cAMP ctrl inconclusive, TSHR ag inconclusive (no result: GBA mod)
CC(=O)Nc1ccccc1OCC(=O)c1cc(C)n(Cc2cccs2)c1C	HEK293 cAMP ctrl 10µM, TSHR ag inconclusive
COc1ccc(-c2coc3ccc(O[C@@H]4O[C@@H](COC(C)=O)[C@@H](OC(C)=O)[C@@H](OC(C)=O)[C@H]4OC(C)=O)cc3c2=O)cc1	none (no result: Caspase-7 inhib, Casp1 inh, ERK AVP inh, GBA mod)
S=C(Nc1ccccc1)Nc1ccccc1C#Cc1ccccc1	none (no result: GBA mod)
CCC(c1nnnn1C1CCCCC1)N1CCN(C2CCCC2)CC1 (stereo not given)	HEK293 cAMP ctrl 5µM, TSHR ag inconclusive
Cc1cccc(-c2noc(CN(C(=O)C34CC5CC(CC(C5)C3)C4)C(C)C)n2)c1	GBA mod inconclusive
Cc1ccc(-c2nn3c(-c4ccco4)nnc3c3ccccc23)cc1S(=O)(=O)NCC1CCCO1 (stereo not given)	HEK293 cAMP ctrl 20µM, TSHR ag inconclusive
O=C(c1cccc(F)c1)N1CCC2(CCCN(c3cccc(-c4ccccc4)c3)C2)CC1	HEK293 cAMP ctrl 1.3µM, TSHR ag inconclusive (no result: GBA mod)
N=c1c2c3c(sc2ncn1CCN1CCOCC1)CCCCC3	GBA mod inconclusive
Clc1ccc(-c2nc3nc4ccccc4nc3n2Cc2ccco2)cc1	HEK293 cAMP ctrl inconclusive, TSHR ag inconclusive
CCOC(=O)C1=C(C)Nc2ncnn2C1c1ccc2c(c1)OCO2 (stereo not given)	TSHR ag 3.2µM
Cc1ccc(C2NC(=O)c3c(sc4c3CCN(C)C4)N2)o1 (stereo not given)	Caspase-7 inhib inconclusive, ERK AVP inh inconclusive (no result: Casp1 inh)
O=C(Nc1cccc2c1CCCC2)c1ccc(Br)o1	HEK293 cAMP ctrl 25.1µM, TSHR ag inconclusive (no result: GBA mod)
COc1ccc(NC(=O)N2CC[C@@]3(CCCN(C(=O)c4cccc(F)c4)C3)C2)cc1	none (no result: GBA mod)
CCCC(c1nnnn1C1CCCCC1)N1CCN(C2CCCC2)CC1 (stereo not given)	HEK293 cAMP ctrl 16µM, TSHR ag inconclusive
COc1ccc2[nH]cc(CCNc3ccnc(-c4cccc(C#N)c4)n3)c2c1	ERK AVP inh inconclusive, TSHR ag inconclusive (no result: GBA mod)
O=C(NCc1ccco1)C1CCCN(S(=O)(=O)c2ccc(-n3cnnn3)cc2)C1 (stereo not given)	HEK293 cAMP ctrl 20µM, TSHR ag inconclusive
Fc1cccc(CSc2ncnc3c2ncn3[C@H]2CCCS2)c1	none (no result: GBA mod)
N#Cc1ccc(CN2CCC3(CC2)CCN(C(=O)c2cc(C(F)(F)F)cc(C(F)(F)F)c2)CC3)cc1	none (no result: GBA mod)
COc1ccc(C(c2nnnn2CC2CCCO2)N2CCN(c3ccccc3)CC2)cc1 (stereo not given)	none (no result: GBA mod)
CCNc1ncc2nc(-c3cc(F)cc(F)c3)c(=O)n(C[C@H]3CCCO3)c2n1	Caspase-7 inhib inconclusive (no result: Casp1 inh, GBA mod)
CC(C)C(=O)NCCn1ccc2ccccc21	none
Cc1cc2nnc(SC3CCOC3=O)n2c2ccccc12 (stereo not given)	ERK AVP inh 16µM (no result: TSHR ag)
O=C(O)c1cc(S(=O)(=O)Nc2cccc(Cl)c2)ccc1O	HEK293 cAMP ctrl inconclusive, TSHR ag inconclusive (no result: ERK AVP inh, GBA mod)
O=c1ccc2c(OCCCCc3ccccc3)c3ccoc3cc2o1	HEK293 cAMP ctrl 25µM, TSHR ag inconclusive (no result: GBA mod)
CCC(=O)c1ccc(N2CCN(C(=O)COc3ccc(F)cc3)CC2)c(F)c1	ERK AVP inh 3.2µM, HEK293 cAMP ctrl inconclusive, TSHR ag inconclusive (no result: GBA mod)
N#CC(=C(/N)Sc1ccccc1N)/C(C#N)=C(/N)Sc1ccccc1N	ERK AVP inh 0.2µM (no result: GBA mod)
O=C(NCc1cccnc1)c1ccc(COc2ccc3c(c2)CCC3)o1	ERK AVP inh 25µM (no result: TSHR ag)
CCc1c(C)c2ccc(OCC(=O)OC(C)C)c(C)c2oc1=O	ERK AVP inh inconclusive, HEK293 cAMP ctrl 25µM, TSHR ag inconclusive
COc1ccccc1-c1nnc2sc(COc3ccc(Cl)cc3Cl)nn12	HEK293 cAMP ctrl inconclusive, TSHR ag inconclusive
O=C(O)C(S)[C@@H](S)C(=O)O (stereo not given in full)	none (no result: HEK293 cAMP ctrl, GBA mod, TSHR ag)
COc1ccc(S(=O)(=O)Nc2ccc3c(c2)OCO3)cc1OC	none
COc1cc(NC(=O)CSCc2cnn(-c3ccccc3)c2-n2cccc2)cc(OC)c1	none
CC1CC=C2C(C#N)=C(N)C(C#N)(C#N)C(c3cccs3)C2C1 (stereo not given)	Caspase-7 inhib inconclusive, GBA mod 11 (no result: Casp1 inh)
CCCN1C[C@@H](CSC)C[C@H]2c3cccc4[nH]cc(c34)C[C@@H]21	none (no result: GBA mod)
C=CC[C@@H]1C=C[C@@H](O/N=C2/C[C@@H](O)[C@@H](O)[C@@H]3[C@@H]4C(=O)N(CC)C(=O)[C@H]4CC[C@@H]23)[C@@H](CO)O1	none (no result: GBA mod)
CCOC(=O)C1CCN(S(=O)(=O)c2ccc3[nH]c(=O)oc3c2)CC1	none (no result: ERK AVP inh, GBA mod)
